# What was measured:
# Experiment in all cases: protein-binding microarray (PBM); PBM: ~300 nM protein, 6 mM HEPES pH 7.8, 80 mM KCl, 0.5 mM EDTA, 0.5 mM EGTA, 6% glycerol, 35 ng/ul poly-dIdC, 1% milk, 1 h, room temperature; Ap Aiptasia and Nv Nematostella (sea anemones) / Co Capsaspora / Aq Amphimedon (sponge) / Dm Drosophila / Hu human; RHD is the Rel homology domain; high values mean tight binding
# Conditions in all cases: dsDNA, one strand shown
# [1] = target: T1, GST-Ap-NF-kB RHD (Exaiptasia pallida (Aiptasia), UniProt A0A913YAJ5 2-422)
# T1 sequence: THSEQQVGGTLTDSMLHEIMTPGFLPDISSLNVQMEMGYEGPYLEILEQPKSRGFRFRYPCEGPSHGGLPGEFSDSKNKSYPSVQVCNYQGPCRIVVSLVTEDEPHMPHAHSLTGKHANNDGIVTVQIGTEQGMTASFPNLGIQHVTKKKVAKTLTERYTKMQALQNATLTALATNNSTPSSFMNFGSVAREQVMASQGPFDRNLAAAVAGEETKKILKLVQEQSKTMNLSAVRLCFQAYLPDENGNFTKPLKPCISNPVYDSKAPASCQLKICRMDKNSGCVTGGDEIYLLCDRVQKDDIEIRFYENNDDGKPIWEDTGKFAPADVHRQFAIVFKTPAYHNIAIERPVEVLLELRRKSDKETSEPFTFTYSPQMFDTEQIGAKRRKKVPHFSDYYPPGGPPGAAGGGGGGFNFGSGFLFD
# [2] = target: T2, GST-Nv-NF-kB (Cys allele) (Nematostella vectensis, UniProt E5G601 2-411)
# T2 sequence: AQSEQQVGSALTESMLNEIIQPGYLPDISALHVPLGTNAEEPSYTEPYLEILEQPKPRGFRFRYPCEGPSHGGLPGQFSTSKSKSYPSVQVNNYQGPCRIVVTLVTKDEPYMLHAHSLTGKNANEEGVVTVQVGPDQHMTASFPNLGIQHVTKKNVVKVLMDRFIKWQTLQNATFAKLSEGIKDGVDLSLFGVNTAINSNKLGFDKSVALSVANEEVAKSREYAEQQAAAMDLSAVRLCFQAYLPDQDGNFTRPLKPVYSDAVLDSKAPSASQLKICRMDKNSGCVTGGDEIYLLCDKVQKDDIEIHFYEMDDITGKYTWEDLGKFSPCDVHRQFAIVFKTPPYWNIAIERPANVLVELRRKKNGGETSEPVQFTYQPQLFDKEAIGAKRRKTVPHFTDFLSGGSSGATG
# [3] = target: T3, GST-Co-NF-kB (Capsaspora owczarzaki, UniProt F1ARL5 200-546)
# T3 sequence: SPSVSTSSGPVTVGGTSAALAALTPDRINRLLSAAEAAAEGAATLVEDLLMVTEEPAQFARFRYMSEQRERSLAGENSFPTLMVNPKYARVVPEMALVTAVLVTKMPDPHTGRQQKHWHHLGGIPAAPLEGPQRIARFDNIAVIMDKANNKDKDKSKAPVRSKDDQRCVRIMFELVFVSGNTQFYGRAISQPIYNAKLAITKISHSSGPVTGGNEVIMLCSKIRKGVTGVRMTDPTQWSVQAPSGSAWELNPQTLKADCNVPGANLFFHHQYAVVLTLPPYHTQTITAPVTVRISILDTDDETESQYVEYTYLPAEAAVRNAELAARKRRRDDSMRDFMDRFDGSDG
# [4] = target: T4, GST-Aq-NF-kB (Amphimedon queenslandica, UniProt A9Y5G7 2-389)
# T4 sequence: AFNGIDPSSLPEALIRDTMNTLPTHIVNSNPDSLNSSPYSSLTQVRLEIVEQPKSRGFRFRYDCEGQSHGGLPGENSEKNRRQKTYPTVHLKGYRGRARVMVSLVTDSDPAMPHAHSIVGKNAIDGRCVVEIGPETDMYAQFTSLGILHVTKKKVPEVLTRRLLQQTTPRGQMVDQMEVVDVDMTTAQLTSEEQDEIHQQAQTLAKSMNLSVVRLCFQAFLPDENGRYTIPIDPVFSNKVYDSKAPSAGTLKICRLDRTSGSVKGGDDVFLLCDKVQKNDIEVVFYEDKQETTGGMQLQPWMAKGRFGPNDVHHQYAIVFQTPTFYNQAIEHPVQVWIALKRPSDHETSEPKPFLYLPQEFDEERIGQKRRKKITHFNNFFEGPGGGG
# [5] = target: T5, GST-Dm-Relish (Drosophila melanogaster, UniProt Q94527 99-473)
# T5 sequence: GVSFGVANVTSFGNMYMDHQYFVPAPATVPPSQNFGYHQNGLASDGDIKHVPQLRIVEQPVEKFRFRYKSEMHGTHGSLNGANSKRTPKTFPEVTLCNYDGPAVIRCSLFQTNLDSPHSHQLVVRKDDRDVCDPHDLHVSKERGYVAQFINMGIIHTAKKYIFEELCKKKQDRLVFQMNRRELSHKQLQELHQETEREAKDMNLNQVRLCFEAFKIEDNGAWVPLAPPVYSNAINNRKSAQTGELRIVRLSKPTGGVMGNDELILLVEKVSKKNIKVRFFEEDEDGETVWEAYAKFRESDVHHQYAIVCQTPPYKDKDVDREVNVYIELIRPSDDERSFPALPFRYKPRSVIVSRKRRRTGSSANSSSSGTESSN
sequence,measurement,setting,value
CCGATTAACATCAAATCGGGAAATGATGTTAATCGGGTCTTGATTCGCTTGACGCTGCTG,binding signal,[1],1.42 z-score
same,binding signal,[2],3.49 z-score
same,binding signal,[3],2 z-score
same,binding signal,[4],1.61 z-score
CCGATTAACATCACCTTGGGAAATGATGTTAATCGGGTCTTGATTCGCTTGACGCTGCTG,binding signal,[1],1.21 z-score
same,binding signal,[2],1.7 z-score
same,binding signal,[3],2.79 z-score
same,binding signal,[4],1.62 z-score
CCGATTAACATCATGGTGGGAAATGATGTTAATCGGGTCTTGATTCGCTTGACGCTGCTG,binding signal,[1],1.25 z-score
same,binding signal,[2],2.69 z-score
same,binding signal,[3],2.94 z-score
same,binding signal,[4],1.9 z-score
CCGATTAACATCAATCGGGAAATTGATGTTAATCGGGTCTTGATTCGCTTGACGCTGCTG,binding signal,[1],1.3 z-score
same,binding signal,[2],3.45 z-score
same,binding signal,[3],2.19 z-score
same,binding signal,[4],2.1 z-score
CCGATTAACATCACATCTTTCCCTGATGTTAATCGGGTCTTGATTCGCTTGACGCTGCTG,binding signal,[1],2.24 z-score
same,binding signal,[2],3.96 z-score
same,binding signal,[3],3.84 z-score
same,binding signal,[4],4.25 z-score
CCGATTAACATCATTTCCCTTGATGATGTTAATCGGGTCTTGATTCGCTTGACGCTGCTG,binding signal,[1],1.97 z-score
same,binding signal,[2],4.19 z-score
same,binding signal,[3],1.95 z-score
same,binding signal,[4],3.49 z-score
CCGATTAACATCAGGGAAAAGAATGATGTTAATCGGGTCTTGATTCGCTTGACGCTGCTG,binding signal,[1],2.43 z-score
same,binding signal,[2],4.22 z-score
same,binding signal,[3],2.97 z-score
same,binding signal,[4],3.22 z-score
CCGATTAACATCATACAAGGGAGTGATGTTAATCGGGTCTTGATTCGCTTGACGCTGCTG,binding signal,[1],1.02 z-score
same,binding signal,[2],1.41 z-score
same,binding signal,[3],1.46 z-score
same,binding signal,[4],2.84 z-score
CCGATTAACATCAGGGAATCAGATGATGTTAATCGGGTCTTGATTCGCTTGACGCTGCTG,binding signal,[1],1.26 z-score
same,binding signal,[2],1.61 z-score
same,binding signal,[3],1.68 z-score
same,binding signal,[4],1.84 z-score
CCGATTAACATCACCTCTTTCCCTGATGTTAATCGGGTCTTGATTCGCTTGACGCTGCTG,binding signal,[1],2.58 z-score
same,binding signal,[2],2.64 z-score
same,binding signal,[3],3.61 z-score
same,binding signal,[4],2.52 z-score
CCGATTAACATCAGGGAAAGGAATGATGTTAATCGGGTCTTGATTCGCTTGACGCTGCTG,binding signal,[1],1.83 z-score
same,binding signal,[2],3.07 z-score
same,binding signal,[3],1.48 z-score
same,binding signal,[4],2.97 z-score
CCGATTAACATCAGACTGGGAAATGATGTTAATCGGGTCTTGATTCGCTTGACGCTGCTG,binding signal,[1],1.4 z-score
same,binding signal,[2],1.92 z-score
same,binding signal,[3],3.05 z-score
same,binding signal,[4],1.18 z-score
CCGATTAACATCAGGGAAAGGGATGATGTTAATCGGGTCTTGATTCGCTTGACGCTGCTG,binding signal,[1],2.49 z-score
same,binding signal,[2],3.29 z-score
same,binding signal,[3],2.1 z-score
same,binding signal,[4],2.84 z-score
CCGATTAACATCAAATGTGGGAATGATGTTAATCGGGTCTTGATTCGCTTGACGCTGCTG,binding signal,[1],1.11 z-score
same,binding signal,[2],1.53 z-score
same,binding signal,[3],3.07 z-score
same,binding signal,[4],2.21 z-score
CCGATTAACATCAACATGGGAATTGATGTTAATCGGGTCTTGATTCGCTTGACGCTGCTG,binding signal,[1],1.01 z-score
same,binding signal,[2],2.42 z-score
same,binding signal,[3],1.5 z-score
same,binding signal,[4],1.89 z-score
CCGATTAACATCAGTACGGGAAATGATGTTAATCGGGTCTTGATTCGCTTGACGCTGCTG,binding signal,[1],1.79 z-score
same,binding signal,[2],3.11 z-score
same,binding signal,[3],2.65 z-score
same,binding signal,[4],2.81 z-score
CCGATTAACATCACCCAGTTCCCTGATGTTAATCGGGTCTTGATTCGCTTGACGCTGCTG,binding signal,[1],1.22 z-score
same,binding signal,[2],1.21 z-score
same,binding signal,[3],1.44 z-score
same,binding signal,[4],1.7 z-score
CCGATTAACATCAGGTCGGGAAATGATGTTAATCGGGTCTTGATTCGCTTGACGCTGCTG,binding signal,[1],1.76 z-score
same,binding signal,[2],2.6 z-score
same,binding signal,[3],3.1 z-score
same,binding signal,[4],1.83 z-score
CCGATTAACATCAGGGGAGTGTATGATGTTAATCGGGTCTTGATTCGCTTGACGCTGCTG,binding signal,[1],3.6 z-score
same,binding signal,[2],3.38 z-score
same,binding signal,[3],3.2 z-score
same,binding signal,[4],2.89 z-score
CCGATTAACATCAGGGACAAAAATGATGTTAATCGGGTCTTGATTCGCTTGACGCTGCTG,binding signal,[1],2 z-score
same,binding signal,[2],3.15 z-score
same,binding signal,[3],2.39 z-score
same,binding signal,[4],2.39 z-score
CCGATTAACATCAACTCGGGAAATGATGTTAATCGGGTCTTGATTCGCTTGACGCTGCTG,binding signal,[1],1.08 z-score
same,binding signal,[2],2.75 z-score
same,binding signal,[3],3.32 z-score
same,binding signal,[4],1.73 z-score
CCGATTAACATCAGGGGCGGGAATGATGTTAATCGGGTCTTGATTCGCTTGACGCTGCTG,binding signal,[1],2.87 z-score
same,binding signal,[2],3.85 z-score
same,binding signal,[3],3.85 z-score
same,binding signal,[5],2.49 z-score
same,binding signal,[4],4.18 z-score
CCGATTAACATCAGGGGAGTTAATGATGTTAATCGGGTCTTGATTCGCTTGACGCTGCTG,binding signal,[1],4.13 z-score
same,binding signal,[2],4.06 z-score
same,binding signal,[3],3.34 z-score
same,binding signal,[5],3.14 z-score
same,binding signal,[4],3.63 z-score
CCGATTAACATCAACATCCCCCCTGATGTTAATCGGGTCTTGATTCGCTTGACGCTGCTG,binding signal,[1],5.64 z-score
same,binding signal,[2],5.25 z-score
same,binding signal,[3],5.48 z-score
same,binding signal,[5],5.72 z-score
same,binding signal,[4],5.23 z-score
CCGATTAACATCACGTTCCCCCCTGATGTTAATCGGGTCTTGATTCGCTTGACGCTGCTG,binding signal,[1],6.32 z-score
same,binding signal,[2],5.07 z-score
same,binding signal,[3],9.5 z-score
same,binding signal,[5],4.11 z-score
same,binding signal,[4],4.43 z-score
CCGATTAACATCAGATACCCCCCTGATGTTAATCGGGTCTTGATTCGCTTGACGCTGCTG,binding signal,[1],6.55 z-score
same,binding signal,[2],4.3 z-score
same,binding signal,[3],4.8 z-score
same,binding signal,[5],3.94 z-score
same,binding signal,[4],4.46 z-score
CCGATTAACATCAGGGGCACCCCTGATGTTAATCGGGTCTTGATTCGCTTGACGCTGCTG,binding signal,[1],5.17 z-score
same,binding signal,[2],3.94 z-score
same,binding signal,[3],2.5 z-score
same,binding signal,[5],7.23 z-score
same,binding signal,[4],7.19 z-score
CCGATTAACATCAGGGGGTGTAATGATGTTAATCGGGTCTTGATTCGCTTGACGCTGCTG,binding signal,[1],3.57 z-score
same,binding signal,[2],3.16 z-score
same,binding signal,[3],3.87 z-score
same,binding signal,[5],3.25 z-score
same,binding signal,[4],3.21 z-score
CCGATTAACATCAGGGAATTAAATGATGTTAATCGGGTCTTGATTCGCTTGACGCTGCTG,binding signal,[1],2.06 z-score
same,binding signal,[2],4.46 z-score
same,binding signal,[3],3.84 z-score
same,binding signal,[5],2.47 z-score
same,binding signal,[4],4.32 z-score
CCGATTAACATCAAAAAATGCCCTGATGTTAATCGGGTCTTGATTCGCTTGACGCTGCTG,binding signal,[1],2.08 z-score
same,binding signal,[2],3.03 z-score
same,binding signal,[3],1 z-score
same,binding signal,[5],3.67 z-score
same,binding signal,[4],4.05 z-score
CCGATTAACATCAGAATTACCCATGATGTTAATCGGGTCTTGATTCGCTTGACGCTGCTG,binding signal,[1],3.09 z-score
same,binding signal,[2],3.82 z-score
same,binding signal,[3],2.12 z-score
same,binding signal,[5],1.97 z-score
same,binding signal,[4],3.58 z-score

# Source: publication PMC5700166
